According to PubChem BioAssay (EPA / NIEHS):
The source made the active and inactive calls. Rule for the calls: active = hit-call score of the fitted dose curve at least 0.9, where 1 is the maximum; inactive = score below 0.9.

Experiments:
[1] = read-out: Low-density lipoprotein receptor (LDLR), LDLR (gene 3949); experiment: BSK_CASM3C_LDLR: BioMAP Diversity Plus: CASM3C Assay for Low-density lipoprotein receptor (LDLR) Biomarker Activity (AID 2283045); details: primary human coronary artery smooth muscle cells; actives raise or lower the signal;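 note: LDLR protein level on the cell surface quantified by ELISA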
[2] = read-out: Monocyte Chemoattractant Protein-1 (MCP1), CCL2 (gene 6347); experiment: BSK_CASM3C_MCP1: BioMAP Diversity Plus: CASM3C Assay for Monocyte Chemoattractant Protein-1 (MCP1) Biomarker Activity (AID 2283046); details: primary human coronary artery smooth muscle cells; actives raise or lower the signal;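 note: MCP-1 level quantified by ELISA 24 h after dosing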
[3] = BSK_CASM3C_Proliferation: Cell Proliferation Assessment in the BioMAP Diversity Plus: CASM3C Assay (AID 2283047); details: primary human coronary artery smooth muscle cells;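 note: sulforhodamine B total protein stain as relative cell number at 560 nm; sub-confluent cells exposed 48 h before staining; fitted both ways against DMSO so gain or loss of cell number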
[4] = read-out: Monokine induced gamma interferon (MIG), CXCL9 (gene 4283); experiment: BSK_CASM3C_MIG: BioMAP Diversity Plus: CASM3C Assay for Monokine induced gamma interferon (MIG) Biomarker Activity (AID 2283048); details: primary human coronary artery smooth muscle cells; actives raise or lower the signal;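 note: MIG protein level measured by ELISA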
[5] = read-out: serum amyloid A (SAA), SAA1 (gene 6288); experiment: BSK_CASM3C_SAA: BioMAP Diversity Plus: CASM3C Assay for serum amyloid A (SAA) Biomarker Activity (AID 2283049); details: primary human coronary artery smooth muscle cells; actives raise or lower the signal;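 note: SAA protein level quantified by ELISA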
[6] = BSK_CASM3C_SRB: Viability Assessment in the BioMAP Diversity Plus: CASM3C Assay (AID 2283050); details: primary human coronary artery smooth muscle cells;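 note: total protein by SRB staining as cytotoxicity measure in parallel cultures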
[7] = read-out: Thrombomodulin, THBD (gene 7056); experiment: BSK_CASM3C_Thrombomodulin: BioMAP Diversity Plus: CASM3C Assay for Thrombomodulin Biomarker Activity (AID 2283051); details: primary human coronary artery smooth muscle cells; actives raise or lower the signal;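 note: thrombomodulin protein level measured by ELISA 24 h after dosing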
[8] = read-out: Tissue Factor, F3 (gene 2152); experiment: BSK_CASM3C_TissueFactor: BioMAP Diversity Plus: CASM3C Assay for Tissue Factor Biomarker Activity (AID 2283052); details: primary human coronary artery smooth muscle cells; actives raise or lower the signal;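 note: cell surface tissue factor protein level read by ELISA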
[9] = read-out: Interferon-gamma inducible Protein 10 (IP10), CXCL10 (gene 3627); experiment: BSK_hDFCGF_IP10: BioMAP Diversity Plus: hDFCGF Assay for Interferon-gamma inducible Protein 10 (IP10) Biomarker Activity (AID 2283053); details: primary human foreskin fibroblasts; actives raise or lower the signal
In short: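 Human foreskin fibroblast primary cells (hDFCGF system) were dosed with chemical and assayed at 24 h; IP-10 measured by ELISA. Activity fitted bidirectionally relative to DMSO negative control as baseline.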

[10] = read-out: Urokinase-type plasminogen activator receptor (uPAR), PLAUR (gene 5329); experiment: BSK_CASM3C_uPAR: BioMAP Diversity Plus: CASM3C Assay for Urokinase-type plasminogen activator receptor (uPAR) Biomarker Activity (AID 2283054); details: primary human coronary artery smooth muscle cells; actives raise or lower the signal;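 note: cell-surface uPAR protein level quantified by ELISA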
[11] = read-out: Vascular cell adhesion molecule 1 (VCAM1), VCAM1 (gene 7412); experiment: BSK_CASM3C_VCAM1: BioMAP Diversity Plus: CASM3C Assay for Vascular cell adhesion molecule 1 (VCAM1) Biomarker Activity (AID 2283055); details: primary human coronary artery smooth muscle cells; actives raise or lower the signal;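 note: VCAM-1 protein level quantified by ELISA on the cells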
[12] = read-out: Collagen III, COL3A1 (gene 1281); experiment: BSK_hDFCGF_CollagenIII: BioMAP Diversity Plus: hDFCGF Assay for Collagen III Biomarker Activity (AID 2283056); details: primary human foreskin fibroblasts; actives raise or lower the signal
In short: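 Response relative to DMSO, fitted in both directions, reflects ELISA-measured collagen III in human primary skin fibroblasts 24 h after compound addition.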

[13] = read-out: Epidermal growth factor receptor (EGFR), EGFR (gene 1956); experiment: BSK_hDFCGF_EGFR: BioMAP Diversity Plus: hDFCGF Assay for Epidermal growth factor receptor (EGFR) Biomarker Activity (AID 2283057); details: primary human foreskin fibroblasts; actives raise or lower the signal
In short: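 Primary human foreskin fibroblasts were exposed to compound for 24 h, after which cell-surface EGFR was quantified by ELISA. Activity was fitted bidirectionally against the DMSO negative control as baseline.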

[14] = read-out: Interleukin-8 (IL8), CXCL8 (gene 3576); experiment: BSK_hDFCGF_IL8: BioMAP Diversity Plus: hDFCGF Assay for Interleukin-8 (IL8) Biomarker Activity (AID 2283058); details: primary human foreskin fibroblasts; actives raise or lower the signal
In short: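 Fibroblast monolayers (human foreskin, hDFCGF) received test chemical for 24 h before ELISA detection of IL-8; either increases or decreases relative to DMSO count as activity.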

[15] = BSK_hDFCGF_Proliferation: Cell Proliferation Assessment in the BioMAP Diversity Plus: hDFCGF Assay (AID 2283059); details: primary human foreskin fibroblasts;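 note: curves fitted for both rise and fall of signal versus DMSO baseline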
In short: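 Total protein read at 560 nm after 0.1% SRB staining of TCA-fixed human skin fibroblasts, […]. Activity is fitted in both directions relative to DMSO as baseline.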

[16] = read-out: Macrophage colony-stimulating factor (MCSF), CSF1 (gene 1435); experiment: BSK_hDFCGF_MCSF: BioMAP Diversity Plus: hDFCGF Assay for Macrophage colony-stimulating factor (MCSF) Biomarker Activity (AID 2283060); details: primary human foreskin fibroblasts; actives raise or lower the signal
In short: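 fibroblasts (human foreskin, primary), 24 h post-dose; M-CSF by ELISA; bidirectional fit, DMSO = baseline.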

[17] = BSK_hDFCGF_SRB: Viability Assessment in the BioMAP Diversity Plus: hDFCGF Assay (AID 2283061); details: primary human foreskin fibroblasts;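 note: cells exposed to compound for 24 h before the read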
In short: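 SRB-based viability read on primary human skin fibroblasts at 24 h: TCA fixation, 0.1% dye, 560 nm. Gain or loss of signal is fitted against the DMSO negative control.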

[18] = read-out: TIMP metallopeptidase inhibitor 1 (TIMP1), TIMP1 (gene 7076); experiment: BSK_hDFCGF_TIMP1: BioMAP Diversity Plus: hDFCGF Assay for TIMP metallopeptidase inhibitor 1 (TIMP1) Biomarker Activity (AID 2283062); details: primary human foreskin fibroblasts; actives raise or lower the signal
In short: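 Bidirectional curve fitting against DMSO baseline yielded this endpoint, based on ELISA detection of TIMP-1 in primary human foreskin fibroblasts exposed to compound for 24 h.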

[19] = read-out: Monokine induced gamma interferon (MIG), CXCL9 (gene 4283); experiment: BSK_hDFCGF_MIG: BioMAP Diversity Plus: hDFCGF Assay for Monokine induced gamma interferon (MIG) Biomarker Activity (AID 2283063); details: primary human foreskin fibroblasts; actives raise or lower the signal
In short: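 Endpoint derived by bidirectional fitting relative to DMSO; MIG quantified via ELISA in primary human foreskin fibroblasts harvested 24 h after dosing.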

[20] = read-out: Matrix Metallopeptidase 1 (MMP1), MMP1 (gene 4312); experiment: BSK_hDFCGF_MMP1: BioMAP Diversity Plus: hDFCGF Assay for Matrix Metallopeptidase 1 (MMP1) Biomarker Activity (AID 2283064); details: primary human foreskin fibroblasts; actives raise or lower the signal
In short: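 hDFCGF primary fibroblasts (human foreskin); chemical added; 24 h; MMP1 by ELISA; bidirectional fit vs DMSO.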

Measured: outcome

CCCCC(CC)CO (stereo not given)
inactive: [1] | [2] | [3] | [4] | [5] | [6] | [7] | [8] | [9] | [10] | [11] | [12] | [13] | [14] | [15] | [16] | [17] | [18] | [19] | [20]

CC(=O)OCC(COC(C)=O)OC(C)=O
inactive: [1] | [2] | [3] | [4] | [5] | [6] | [7] | [8] | [9] | [10] | [11] | [12] | [13] | [14] | [15] | [16] | [17] | [18] | [19] | [20]

NC1CCCCC1
inactive: [1] | [2] | [3] | [4] | [5] | [6] | [7] | [8] | [9] | [10] | [11] | [12] | [13] | [14] | [15] | [16] | [17] | [18] | [19] | [20]

OCC(O)CO
inactive: [1] | [2] | [3] | [4] | [5] | [6] | [7] | [8] | [9] | [10] | [11] | [12] | [13] | [14] | [15] | [16] | [17] | [18] | [19] | [20]

CCCCC(CC)COC(=O)CCCCCCCC(=O)OCC(CC)CCCC (stereo not given)
inactive: [1] | [2] | [3] | [4] | [5] | [6] | [7] | [8] | [9] | [10] | [11] | [12] | [13] | [14] | [15] | [16] | [17] | [18] | [19] | [20]

CCOCCOCCO
inactive: [1] | [2] | [3] | [4] | [5] | [6] | [7] | [8] | [9] | [10] | [11] | [12] | [13] | [14] | [15] | [16] | [17] | [18] | [19] | [20]

O=C1O[C@H]([C@H](O)CO)C(O)=C1O
inactive: [1] | [2] | [3] | [4] | [5] | [6] | [7] | [8] | [9] | [10] | [11] | [12] | [13] | [14] | [15] | [16] | [17] | [18] | [19] | [20]
